Laboratory results reported in PubChem BioAssay (NCI).
The panel holds about 83,000 compounds, 20% with a hit somewhere; the sample as a whole holds those more often.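 Interpretation: 100, growth as untreated; towards 0, rising growth inhibition; 0, no net growth; 0 to -100, cell death. Compounds scoring below 10 were considered active.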 Values without a mark were called inactive. Active and inactive are the calls of the source.

Legend:
Assay in all cases: NCI-60 one-dose screen, 48 h (100 = growth as untreated, 0 = no growth, -100 = all killed)
Conditions in all cases: 10 µM unless noted
SK-MEL-2 melanoma = test system: SK-MEL-2 melanoma
EKVX NSCLC = test system: EKVX NSCLC
SN12C renal = test system: SN12C renal
TK-10 renal = test system: TK-10 renal
ACHN renal = test system: ACHN renal
CAKI-1 renal = test system: CAKI-1 renal
A498 renal = test system: A498 renal
CCRF-CEM leukemia = test system: CCRF-CEM leukemia
MOLT-4 leukemia = test system: MOLT-4 leukemia
UO-31 renal = test system: UO-31 renal

Row | Compound | growth (SK-MEL-2 melanoma) | growth (EKVX NSCLC) | growth (SN12C renal) | growth (TK-10 renal) | growth (ACHN renal) | growth (CAKI-1 renal) | growth (A498 renal) | growth (CCRF-CEM leukemia) | growth (MOLT-4 leukemia) | growth (UO-31 renal)
1 | CC1(C)C2CCC(O)(C(=O)O)C1C2 (centres undefined) | 106% | 103% | 104% | 120% | 111% | 94% | 109% | 112% | 115% | 
2 | C=C(C)C1CCC2(C(=O)O)CCC3(C)C(CCC4C5(C)CCC(O)C(C)(C)C5CCC43C)C12 (centres undefined) | 25.4% | 48.1% | 26.8% | 12.8% | 24.2% | -5.47% (active) |  | 3.16% (active) | 11.3% | 21.5%
3 | CCN(CC)CCCC(C)Nc1cnc(C(=O)Nc2cc(C)cc3cccnc23)cn1 (centres undefined) | 104% | 77.8% | 77.9% | 86.9% | 77.9% | 93.4% |  | 54.2% | 46.5% | 63.3%
4 | Cn1c(=O)c2[nH]c(Cc3ccc4c(c3)OCO4)nc2n(C)c1=O | 122% | 97.8% | 95.1% | 113% | 92.1% |  |  | 87% | 122% | 93.5%
5 | Oc1ccc(-c2cnc(-c3ccccc3)[nH]2)c(O)c1 | 137% | 107% | 91.6% | 112% | 109% |  | 110% | -41.7% (active) | 94% | 88.7%
6 | Fc1ccc(-c2nnc(N3CCOCC3)c3ccccc23)cc1 | 111% | 69.5% | 95% | 138% | 103% |  | 105% | 124% | 243% | 85.6%
7 | O=C(NCCNC(=O)c1cc(S(=O)(=O)NCCc2ccccc2)c(O)c(O)c1O)c1cc(S(=O)(=O)NCCc2ccccc2)c(O)c(O)c1O | 63% | 49.9% | 52.3% | 96.6% | 68.6% |  | 87.3% | 45% | 56.6% | 46.5%
8 | Cc1ccc(NC(=O)Cn2nncc2CN2C(=O)CSC2=O)cc1C | 102% | 91.3% | 105% | 98.8% | 100% | 96.8% |  | 106% | 103% | 91.6%
9 | O=C(Nc1cnc(C(F)(F)F)cn1)c1cc(Cl)ccc1O | -27.6% (active) | 7.75% (active) | 5.36% (active) | 1.77% (active) | 3.85% (active) |  | -53.5% (active) | 14.9% | 1.24% (active) | -5.6% (active)
10 | C#CC[C@@H]1C[C@]2(C)[C@H]3CC=C4[C@H]5[C@@H](C)[C@H](C)CC[C@]5(C(=O)NCCCCCCCCN)CC[C@@]4(C)[C@]3(C)CC[C@H]2C(C)(C)[C@H]1OC(C)=O | 104% | 95% | 76.1% | 80.5% | 85.8% | -69.7% (active) |  | -34.6% (active) | -19.8% (active) | 67.2%
11 | CCN(CC)CCC(CNc1ccnc2cc(Cl)ccc12)c1ccc(O)cc1 (centres undefined) | 119% | 99.4% | 99.1% | 90.2% | 98.5% |  | 37.7% | 46% | 48.3% | 77.4%
12 | CCCCn1c(-c2ccc(F)cc2)nc2cc(OC)c(OC)cc2c1=O | 176% | 105% | 91.3% | 75.1% | 101% |  | 95.7% | -46% (active) | 51.1% | 82.2%
13 | C#CC[C@@H]1C[C@]2(C)[C@H]3CC[C@@H]4[C@H]5C(C(=C)C)CC[C@]5(C(=O)NCCCCCCCCN)CC[C@@]4(C)[C@]3(C)CC[C@H]2C(C)(C)[C@H]1OC(C)=O (some centres undefined) | 112% | 103% | 96.3% | 96.5% | 111% | 69.9% | 95.6% | -8.23% (active) |  | 
14 | Cc1ccc(O)c(Cc2ccccc2)c1 | 93.8% | 116% | 90.3% | 100% | 100% |  | 99.9% | 103% |  | 84%
15 | CCCCNCC(O)c1cc2c(Cl)cc(Cl)cc2c2cc(C(F)(F)F)ccc12 (centres undefined) | -65.4% (active) | -59.1% (active) | -82.2% (active) | -88.2% (active) | -78.7% (active) | -65.1% (active) |  | -49.6% (active) | -54.8% (active) | -81.2% (active)
16 | CC(=O)c1c(O)c(C)c(O)c2c1OC1=CC(=O)/C(=C(/C)N)C(=O)C12C (centres undefined) | 94.8% |  | 92.8% | 99.4% | 88.4% | 87.1% | 74.1% | 93.1% | 73.3% | 77.8%
17 | COc1cccc2nc(Nc3cccc(NC(=O)c4cc(N5CCOCC5)cc(C(F)(F)F)c4)c3)ccc12 | 79.4% | 64% | 57% | 65.9% | 45.1% | 60.7% | 99.4% |  | 35.2% | 
18 | CCC1CCc2nc3sc(C(=O)Nc4cccc(F)c4)c(N)c3cc2C1 (centres undefined) | 63.3% |  | 94.4% | 77% | 67.9% | 57.9% | 50.5% | 47.9% |  | 67.2%
19 | C#CC[C@@H]1C[C@]2(C)[C@H]3CC[C@@H]4[C@H]5C(C(=C)C)CC[C@]5(C(=O)NCCN(CCN)CCN)CC[C@@]4(C)[C@]3(C)CC[C@H]2C(C)(C)[C@H]1OC(C)=O (some centres undefined) | 112% | 31% |  | 95% | 91.3% | 56.3% | 128% | 22.5% | 31.1% | 74.7%
20 | CCCCNCCC(O)c1cc2ccc(C(F)(F)F)cc2c2cc(C(F)(F)F)ccc12 (centres undefined) | -70.1% (active) | -54% (active) |  | -91.8% (active) | -82.8% (active) | -74.7% (active) | -6.76% (active) | -45.5% (active) | -58.8% (active) | -88.8% (active)
21 | Oc1[nH]c2ccccc2c1/C=c1/ccc2c(c1)N=C(c1ccc(C(F)(F)F)cc1)N=2 | 27.9% | 51.1% | 63.7% | 75.5% | 58.7% | 32.8% | 35% | 8.28% (active) | 35.5% | 
22 | C=CCOc1c(Br)cc(Br)cc1Br | 69.3% | 64% |  | 102% | 48.7% | 76.5% | 55.9% | 43.6% | 64.6% | 28.2%
23 | O=C(/C=C/c1ccccc1)C(Br)C(Br)c1ccccc1 (centres undefined) | 40.9% |  | 41.4% | -31.1% (active) | -65.9% (active) | -44.4% (active) | 85.1% | -41.4% (active) | -25% (active) | -88.1% (active)
24 | CCNS(=O)(=O)c1ccc(C)cc1 | 116% | 106% |  | 115% | 96.4% |  |  | 89.7% | 95.9% | 97.3%
25 | COc1ccc(/C(=C\c2cc(OC)c(OC)c(OC)c2)C(=O)Nc2nc3ccc(Cl)cc3s2)cc1 | 94.8% | 80.5% | 96.9% | 92.4% | 103% | 83.2% | 97.4% | 85% | 64.4% | 
26 | COc1ccc(/C=C/C(=O)c2ccc(NC(=O)CSc3nnc(-c4ccc(OC)cc4)n3-c3ccccc3)cc2)cc1 | 95.5% | 95.5% | 96.5% | 109% | 106% |  | 109% | 95% | 88% | 
27 | O=C(CN1CCN(c2ccccc2)CC1)N1CCN(c2nnc(-c3ccc(Cl)cc3)c(-c3ccc(Cl)cc3)n2)CC1 | 71.9% | 35% | 62.7% | 73.4% | 53.6% |  | 62.6% | 29.4% | 2% (active) | 
28 | CCN(CC)c1ccc2nc3c4ccccc4c(=O)cc-3n(-c3ccccc3)c2c1 | -37.2% (active) | -4.16% (active) |  | 13.6% | -1% (active) | -17.8% (active) | 17.6% | 15.7% |  | 
29 | CC1=C(C(=O)Nc2ccc(F)cc2)C(c2ccccc2)C2=C(CC(C)(C)CC2=O)N1 (centres undefined) | 89.4% |  | 70.1% | 104% | 82.7% | 64.3% | 47.1% | 62.3% | 62.9% | 60.1%
30 | NC(=Nc1ccccc1)SCCCSC(N)=Nc1ccccc1 | 90.8% | 78.8% |  | 101% | 81.5% | 76.4% | 80.2% | 79.3% | 90.8% | 42.1%
